Measured values as given in the supplement of paper PMC10849652.
Targets with a hit are over-represented here; the source holds about 7,900 in all. About 0.6% of all pairs of compound and target were hits.

Tests used:
Assay in all cases: log2 fold change, soluble protein after heating vs DMSO (PISA); higher = thermal stabilisation; K562 cells, 10 uM, 30 min; active = over 0.2 and 3.5 SD of the protein, either way, in both replicates (recomputed)
[1] = compound: CS(=O)(=O)c1ccc(-c2cnc(N)c(C(=O)Nc3ccccc3)n2)cc1
Outline: (§1)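 Soluble protein was defined as the supernatant after 21,000xg for 90 min. It came from K562 cells at 2×10^6 cells/mL given 10 μM compound for 30 min, heated in aliquots for 3 min across 48°C-58°C, pooled, and extracted in PBS with 0.5% NP-40 at 4°C, and was quantified by TMTpro 16plex LC-MS/MS with equalised channel sums. Thermal stability against control samples, from duplicates, is reported as log2 fold change.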

crizotinib = compound: C[C@@H](Oc1cc(-c2cnn(C3CCNCC3)c2)cnc1N)c1c(Cl)ccc(F)c1Cl [crizotinib]
Outline: as §1

[2] = compound: C[C@@H]1COCCN1C2=NC(=NC(=C2)C3(CC3)S(=O)(=O)C)C4=C5C=CNC5=CC=C4
Outline: as §1

[3] = compound: C[C@H](C1=CC=C(C=C1)C(=O)NC2=C3C=CNC3=NC=C2)N
Outline: as §1

duvelisib = compound: C[C@H](Nc1ncnc2nc[nH]c12)c1cc2cccc(Cl)c2c(=O)n1-c1ccccc1 [duvelisib]
Outline: as §1

gandotinib = compound: Cc1cc(Nc2cc(CN3CCOCC3)c3nc(C)c(Cc4ccc(Cl)cc4F)n3n2)n[nH]1 [gandotinib]
Outline: as §1

tozasertib = compound: Cc1cc(Nc2cc(N3CCN(C)CC3)nc(Sc3ccc(NC(=O)C4CC4)cc3)n2)n[nH]1 [tozasertib]
Outline: as §1

[4] = compound: Cc1cc(SCc2sc(-c3ccc(C(F)(F)F)cc3)nc2C)ccc1OCC(=O)O
Outline: as §1

doramapimod = compound: Cc1ccc(-n2nc(C(C)(C)C)cc2NC(=O)Nc2ccc(OCCN3CCOCC3)c3ccccc23)cc1 [doramapimod]
Outline: as §1

ispinesib = compound: Cc1ccc(C(=O)N(CCCN)[C@@H](c2nc3cc(Cl)ccc3c(=O)n2Cc2ccccc2)C(C)C)cc1 [ispinesib]
Outline: as §1

bafetinib = compound: Cc1ccc(NC(=O)c2ccc(CN3CC[C@H](N(C)C)C3)c(C(F)(F)F)c2)cc1Nc1nccc(-c2cncnc2)n1 [bafetinib]
Outline: as §1

[5] = compound: Cc1cccc(CC(=O)N2CCc3c2ccc(-c2cn(C)c4ncnc(N)c24)c3F)n1
Outline: as §1

nilotinib = compound: Cc1cn(-c2cc(NC(=O)c3ccc(C)c(Nc4nccc(-c5cccnc5)n4)c3)cc(C(F)(F)F)c2)cn1 [nilotinib]
Outline: as §1

[6] = compound: Cc1nc(Nc2n[nH]c3c2CN(C(=O)N[C@H](CN(C)C)c2ccccc2)C3(C)C)c2sccc2n1
Outline: as §1

dasatinib = compound: Cc1nc(Nc2ncc(C(=O)Nc3c(C)cccc3Cl)s2)cc(N2CCN(CCO)CC2)n1 [dasatinib]
Outline: as §1

[7] = compound: Cc1ncc(-c2ccnc(Nc3ccc(S(C)(=O)=O)cc3)n2)n1C(C)C
Outline: as §1

[8] = compound: Cn1cc(-c2ccc3c(c2)CCN3C(=O)Cc2cccc(C(F)(F)F)c2)c2c(N)ncnc21
Outline: as §1

[9] = compound: Cn1cc(-c2ccc3nnc(C(F)(F)c4ccc5ncccc5c4)n3n2)cn1
Outline: as §1

tipifarnib = compound: Cn1cncc1[C@@](N)(c1ccc(Cl)cc1)c1ccc2c(c1)c(-c1cccc(Cl)c1)cc(=O)n2C [tipifarnib]
Outline: as §1

mubritinib = compound: FC(F)(F)c1ccc(/C=C/c2nc(COc3ccc(CCCCn4ccnn4)cc3)co2)cc1 [mubritinib]
Outline: as §1

Measured: log2 fold change

CAMK2G isoform 6 (UniProt Q13555)
Chain of UniProt Q13555 (Q13555 whole entry, looked up): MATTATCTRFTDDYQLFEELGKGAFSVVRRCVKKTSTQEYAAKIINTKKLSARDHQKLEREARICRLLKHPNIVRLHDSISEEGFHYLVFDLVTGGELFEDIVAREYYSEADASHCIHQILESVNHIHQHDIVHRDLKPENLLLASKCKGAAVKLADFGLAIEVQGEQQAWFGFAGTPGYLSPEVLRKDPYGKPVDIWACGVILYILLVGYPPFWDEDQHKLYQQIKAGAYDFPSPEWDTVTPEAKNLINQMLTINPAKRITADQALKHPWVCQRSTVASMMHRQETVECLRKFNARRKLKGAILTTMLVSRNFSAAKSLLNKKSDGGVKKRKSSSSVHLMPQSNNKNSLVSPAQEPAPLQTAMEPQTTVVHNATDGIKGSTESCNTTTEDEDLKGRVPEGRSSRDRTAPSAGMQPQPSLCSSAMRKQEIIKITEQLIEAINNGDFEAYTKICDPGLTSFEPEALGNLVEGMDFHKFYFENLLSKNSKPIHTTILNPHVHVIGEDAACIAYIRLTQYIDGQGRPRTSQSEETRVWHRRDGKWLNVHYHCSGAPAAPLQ
active: [6] 0.642
inactive: [1] -0.02 | crizotinib -0.146 | [2] -0.064 | [3] -0.116 | duvelisib -0.025 | gandotinib -0.041 | tozasertib 0.028 | [4] -0.004 | doramapimod 0.073 | ispinesib 0 | bafetinib 0.064 | [5] -0.148 | nilotinib 0.002 | dasatinib -0.11 | [7] 0.083 | [8] 0.01 | [9] -0.073 | tipifarnib -0.025 | mubritinib -0.008

CAMKK2 (UniProt Q96RR4)
Chain of UniProt Q96RR4 (Q96RR4 whole entry, looked up): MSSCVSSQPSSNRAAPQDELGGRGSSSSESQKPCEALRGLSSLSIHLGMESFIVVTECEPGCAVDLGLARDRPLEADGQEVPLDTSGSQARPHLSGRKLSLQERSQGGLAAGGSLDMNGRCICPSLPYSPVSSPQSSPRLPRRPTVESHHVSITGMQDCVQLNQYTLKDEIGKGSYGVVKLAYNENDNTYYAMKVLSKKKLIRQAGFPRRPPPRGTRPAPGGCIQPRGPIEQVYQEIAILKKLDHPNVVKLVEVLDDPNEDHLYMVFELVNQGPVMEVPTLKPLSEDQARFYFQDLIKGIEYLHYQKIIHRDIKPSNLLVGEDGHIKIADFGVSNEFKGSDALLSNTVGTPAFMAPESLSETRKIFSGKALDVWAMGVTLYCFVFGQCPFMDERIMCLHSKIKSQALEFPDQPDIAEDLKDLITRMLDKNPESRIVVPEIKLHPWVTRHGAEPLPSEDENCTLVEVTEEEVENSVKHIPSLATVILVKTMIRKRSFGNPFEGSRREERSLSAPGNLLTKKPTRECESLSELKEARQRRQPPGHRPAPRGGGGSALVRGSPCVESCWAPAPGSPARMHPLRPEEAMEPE
inactive: [1] 0 | crizotinib 0.106 | [2] -0.045 | [3] -0.182 | duvelisib 0.093 | gandotinib -0.221 | tozasertib 0.15 | [4] 0 | doramapimod 0.086 | ispinesib -0.204 | bafetinib 0.04 | [5] -0.144 | nilotinib -0.008 | [6] 0.226 | dasatinib 0 | [7] -0.14 | [8] -0.083 | [9] 0.102 | tipifarnib -0.076 | mubritinib -0.024

COMT (UniProt P21964)
Chain of UniProt P21964 (P21964 whole entry, looked up): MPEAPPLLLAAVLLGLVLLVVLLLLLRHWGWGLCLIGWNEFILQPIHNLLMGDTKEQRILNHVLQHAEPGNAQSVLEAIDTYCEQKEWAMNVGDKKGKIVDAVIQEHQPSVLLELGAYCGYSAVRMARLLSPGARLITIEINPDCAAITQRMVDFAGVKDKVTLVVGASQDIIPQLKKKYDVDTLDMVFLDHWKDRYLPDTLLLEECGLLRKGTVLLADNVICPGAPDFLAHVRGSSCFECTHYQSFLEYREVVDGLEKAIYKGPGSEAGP
active: crizotinib 0.352 | ispinesib 0.235
inactive: [1] 0.04 | [2] 0.053 | [3] -0.081 | duvelisib 0.109 | gandotinib 0.031 | tozasertib -0.028 | [4] 0.02 | doramapimod 0 | bafetinib 0.011 | [5] -0.019 | nilotinib 0.01 | [6] 0.119 | dasatinib 0.03 | [7] 0.009 | [8] 0.073 | [9] 0.031 | tipifarnib 0.002 | mubritinib 0.06

CHCHD1 (UniProt Q96BP2)
inactive: [1] -0.115 | [2] -0.203 | [3] -0.067 | duvelisib -0.061 | gandotinib -0.085 | tozasertib -0.045 | [4] 0.036 | doramapimod -0.087 | ispinesib 0.06 | bafetinib -0.084 | [5] 0.081 | nilotinib -0.007 | [6] 0.02 | dasatinib -0.057 | [7] -0.031 | [8] -0.153 | [9] 0.105 | tipifarnib 0.077 | mubritinib 0.104
active: crizotinib -0.54

CDC42EP1 (UniProt Q00587)
Chain of UniProt Q00587 (Q00587 whole entry, looked up): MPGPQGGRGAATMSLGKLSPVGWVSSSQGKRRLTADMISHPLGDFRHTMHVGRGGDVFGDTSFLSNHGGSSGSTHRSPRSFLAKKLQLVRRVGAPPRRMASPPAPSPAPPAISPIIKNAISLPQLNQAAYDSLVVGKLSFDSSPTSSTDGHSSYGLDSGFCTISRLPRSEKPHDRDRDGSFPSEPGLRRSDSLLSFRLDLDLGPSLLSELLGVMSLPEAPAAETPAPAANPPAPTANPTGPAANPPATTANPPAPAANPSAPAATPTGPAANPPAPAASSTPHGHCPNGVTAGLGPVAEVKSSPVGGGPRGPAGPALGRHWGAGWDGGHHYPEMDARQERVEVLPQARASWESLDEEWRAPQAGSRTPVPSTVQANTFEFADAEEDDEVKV
active: crizotinib -0.566 | gandotinib -0.524 | [6] -0.59
inactive: [1] -0.006 | [2] 0.019 | [3] -0.041 | duvelisib -0.061 | tozasertib -0.192 | [4] 0.073 | doramapimod 0.076 | ispinesib -0.327 | bafetinib -0.115 | [5] 0.092 | nilotinib -0.072 | dasatinib -0.2 | [7] -0.211 | [8] 0.079 | [9] 0.051 | tipifarnib 0.049 | mubritinib 0.007

CD151 (UniProt P48509)
Chain of UniProt P48509 (P48509 whole entry, looked up): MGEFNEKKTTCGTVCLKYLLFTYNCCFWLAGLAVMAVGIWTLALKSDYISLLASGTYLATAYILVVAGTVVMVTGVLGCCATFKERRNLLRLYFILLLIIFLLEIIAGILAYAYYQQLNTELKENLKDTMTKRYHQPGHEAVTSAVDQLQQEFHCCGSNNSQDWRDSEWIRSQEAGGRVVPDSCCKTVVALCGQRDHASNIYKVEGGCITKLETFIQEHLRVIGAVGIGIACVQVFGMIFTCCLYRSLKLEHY
inactive: [1] -0.151 | crizotinib 0.208 | [2] 0.07 | [3] -0.089 | duvelisib 0.138 | gandotinib -0.19 | tozasertib -0.04 | [4] -0.043 | doramapimod -0.056 | ispinesib 0.068 | bafetinib 0.135 | [5] 0.015 | nilotinib -0.072 | [6] 0.157 | dasatinib 0.063 | [7] 0.019 | [8] 0.025 | [9] -0.002 | tipifarnib -0.076 | mubritinib -0.092

CHMP4C (UniProt Q96CF2)
Chain of UniProt Q96CF2 (Q96CF2 whole entry, looked up): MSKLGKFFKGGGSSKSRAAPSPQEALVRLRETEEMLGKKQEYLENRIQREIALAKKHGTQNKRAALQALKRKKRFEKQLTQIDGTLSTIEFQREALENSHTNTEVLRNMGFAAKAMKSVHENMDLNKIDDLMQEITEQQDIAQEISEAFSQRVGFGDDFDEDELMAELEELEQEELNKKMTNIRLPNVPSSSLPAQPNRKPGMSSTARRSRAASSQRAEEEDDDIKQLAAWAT
inactive: [1] -0.044 | crizotinib -0.007 | [2] -0.256 | [3] -0.003 | duvelisib 0.067 | gandotinib 0.073 | tozasertib -0.024 | [4] 0.03 | doramapimod -0.046 | ispinesib -0.079 | bafetinib -0.01 | [5] -0.003 | nilotinib -0.03 | [6] -0.021 | dasatinib -0.027 | [7] 0 | [8] -0.008 | [9] 0.041 | tipifarnib -0.015 | mubritinib 0.039

CCM2 isoform 2 (UniProt Q9BSQ5)
Chain of UniProt Q9BSQ5 (Q9BSQ5 whole entry, looked up): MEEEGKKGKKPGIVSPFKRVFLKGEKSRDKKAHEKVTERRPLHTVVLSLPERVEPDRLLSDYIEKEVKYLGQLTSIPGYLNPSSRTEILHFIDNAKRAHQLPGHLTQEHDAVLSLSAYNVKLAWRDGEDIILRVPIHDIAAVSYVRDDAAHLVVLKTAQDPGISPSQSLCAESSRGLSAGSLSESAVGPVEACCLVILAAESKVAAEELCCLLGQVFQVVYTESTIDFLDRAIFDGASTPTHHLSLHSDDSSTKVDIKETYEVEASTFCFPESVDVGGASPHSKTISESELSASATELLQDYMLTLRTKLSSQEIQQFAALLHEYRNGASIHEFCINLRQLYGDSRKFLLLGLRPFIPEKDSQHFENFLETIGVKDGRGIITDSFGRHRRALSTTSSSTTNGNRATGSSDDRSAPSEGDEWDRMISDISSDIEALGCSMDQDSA
inactive: [1] 0.088 | crizotinib -0.022 | [2] -0.016 | [3] 0.003 | duvelisib -0.02 | gandotinib 0.026 | tozasertib 0.132 | [4] -0.067 | doramapimod 0.013 | ispinesib -0.043 | bafetinib -0.059 | [5] -0.038 | dasatinib -0.003 | [8] 0.043 | [9] -0.021 | tipifarnib -0.024 | mubritinib -0.061
